# Assay results from PubChem BioAssay.
# Several values for one entry are separate records, joined by “and”; a condition that tells them apart may be missing. Equal entries are not always repeated. Records with an inconclusive call do not appear. Activity calls are given as the source filed them. Unless noted, no stated cut-off is given here; in the data, active means parasite load remaining mostly below about 12% (no sharp cut-off); inactive means mostly above about 10%.
# How the values were obtained:
# [1] = P. berghei load reduction in hepatocytes – cell-based, HepG2, luciferase luminescence, HepG2 viability, primary screen (AID 624349);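 further: 100% = mean of DMSO negative control wells on the same plate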; conditions: P. berghei liver stage in HepG2, luciferase luminescence, concentration not given here; parasite load remaining: stronger effect = lower value; viability: measured here: HepG2 viability without parasites
# [2] = Wnt pathway potentiators raising nuclear beta-catenin – imaging, WNT3A-conditioned medium, mouse C2C12, NPC library, primary screen (AID 1117326; in the data active means nuclear beta-catenin stimulation mostly above about 4.2%, no sharp cut-off; inactive means mostly below about 10%); conditions: stronger effect = higher value
# [3] = stimulators of insulin release from INS-1E, primary screen, cell-based, 5 mM glucose, NPC library (AID 1117329;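 active means compound raises insulin release from rat beta cells at 5 mM glucose, no numeric limit stated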); conditions: rat INS-1E insulin secretion, at 10 µM, stronger effect = higher value
# [4] = growth inhibition of GSK3B-pretreated HCT116 cells – cell-based, CellTiter-Glo, 0.2 to 20 µM (AID 1117336;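 active means compounds lowering colon cancer cell viability after pretreatment blocking the GSK3B kinase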); conditions: HCT116 viability after GSK3B inhibitor, at 20 µM, stronger effect = higher value
# [5] = inhibition of endothelial tube formation, primary screen, imaging, VEGF stimulated, CD31 staining, tube area, NPC library (AID 1117340;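 active means compound that reduces growth-factor-driven endothelial tube area in a mixed cell culture, no cutoff stated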); conditions: VEGF-stimulated ADSC/ECFC co-culture, at 10 µM, stronger effect = higher value
# [6] = GLP1 release stimulators, primary, NCI-H716, NPC library (AID 1117341;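 active means compound raises GLP1 secretion from the human gut endocrine cells, with no numeric limit stated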); conditions: NCI-H716 cells, at 10 µM, stronger effect = higher value
# [7] = HCT116 colon cancer cell growth inhibition, primary screen, CellTiter-Glo luminescence, NPC library (AID 1117342;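 active means compounds that lower survival of HCT116 colon cancer cells in the luminescence readout, no numeric limit stated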); conditions: at 20 µM (top of the series)
# [8] = reduced SW480 viability measured with CellTiter-Glo, NPC library, primary (AID 1117343;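 active means compounds that lower viability of the colon cancer cells in the luminescence readout, with no numeric limit stated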); conditions: CellTiter-Glo luminescence; at 20 µM (top of the series) unless noted
# [9] = NPC library primary testing for decreased DLD-1 cell viability via CellTiter-Glo (AID 1117346;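 active means compounds that lower survival of DLD-1 colon cancer cells in the luminescence readout, no cutoff given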); conditions: DLD-1 viability, CellTiter-Glo luminescence; at 20 µM (top of the series)
# [10] = EMT-state selective cytotoxicity in co-culture – imaging, PC-3E GFP, TEM4-18 mCherry, primary screen (AID 1345086;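 active means compounds killing one labelled cell type while sparing the other, by normalised counts and ratio limits, not self-fluorescent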;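 on all read-outs here: cells exposed to compound for 72 h before imaging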;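 on red/green cell ratio (normalised): normalised mesenchymal count divided by normalised epithelial count so high means epithelial killing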); conditions: PC-3E GFP / TEM4-18 mCherry co-culture, imaging cell counts, at 1 µM; for red/green cell ratio (normalised): actives lie on both sides, counts scaled to control wells, 1 = unselective
# [11] = MELAS cybrid and Rieske KO viability enhancers – cell-based, MELAS cybrids, Rieske KO mouse fibroblasts, CellTiter-Glo, primary screen (AID 1508586;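 active means mean z-score across replicates of 1.96 or higher in either the MELAS or the Rieske mutant cell line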;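 further: z relative to plate mean and SD of compound and empty wells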); conditions: low glucose
# [12] = molecular target: NAD(+) hydrolase SARM1 (Homo sapiens) (UniProt Q6SZW1); test: blocking NAD cleavage by SARM1 SAM-TIR – cell lysate, NAD-Glo luminescence (AID 1508614;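 active means compound whose remaining NAD level is above about 45 nM, limit read from the data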); conditions: SAM-TIR HEK293T lysate NADase, at 1 µM, stronger effect = higher value
# Sequence of NAD(+) hydrolase SARM1 (Homo sapiens) (Q6SZW1 whole entry, looked up): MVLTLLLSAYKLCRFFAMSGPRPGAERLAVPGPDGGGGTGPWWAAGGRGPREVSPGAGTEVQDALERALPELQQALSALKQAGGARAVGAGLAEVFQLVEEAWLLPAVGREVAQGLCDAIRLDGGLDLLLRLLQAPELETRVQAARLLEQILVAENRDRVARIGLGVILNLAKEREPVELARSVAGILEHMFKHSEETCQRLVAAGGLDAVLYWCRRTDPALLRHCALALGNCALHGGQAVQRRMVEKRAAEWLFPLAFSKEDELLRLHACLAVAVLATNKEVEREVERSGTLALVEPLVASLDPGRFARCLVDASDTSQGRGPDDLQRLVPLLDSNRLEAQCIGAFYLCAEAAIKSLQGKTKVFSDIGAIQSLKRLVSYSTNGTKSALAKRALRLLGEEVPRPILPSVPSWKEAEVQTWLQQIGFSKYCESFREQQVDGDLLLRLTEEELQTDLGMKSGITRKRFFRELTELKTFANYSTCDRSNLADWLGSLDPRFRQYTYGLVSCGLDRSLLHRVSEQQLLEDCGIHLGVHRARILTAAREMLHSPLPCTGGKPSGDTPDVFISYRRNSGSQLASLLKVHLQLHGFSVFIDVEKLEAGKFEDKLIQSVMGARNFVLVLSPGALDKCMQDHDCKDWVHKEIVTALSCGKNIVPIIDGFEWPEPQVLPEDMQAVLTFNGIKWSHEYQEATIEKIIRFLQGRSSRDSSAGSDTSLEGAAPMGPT
# [13] = galactose survival enhancers in mitochondrial complex I cybrids – cell-based, galactose medium, ATP luminescence, primary screen (AID 1645843;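 active means z-score of at least 1.8 in each of two replicates, scored against plate mean and spread of sample wells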;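 further: positive z means more ATP and so rescue of galactose-driven cybrid death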); conditions: complex I mutant cybrid cells, 72 h, stronger effect = higher value
# [14] = tested on: Aerobactin synthetase IucA (Klebsiella pneumoniae); test: inhibition of K. pneumoniae IucA enzyme – biochemical, Tocris library, absorbance (AID 1345561; call rule not given here;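 further: 100% = enzyme without compound and 0% = no enzyme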); conditions: purified IucA enzyme assay, absorbance (OD) read-out; stronger effect = lower value;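 tested at 8 µM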
# [15] = viability loss in pontine glioma line – cell-based, SU-DIPG-XVII, MIPE5.0, CellTiter-Glo, qHTS, dose response (AID 1347060; cut-off not given, nearly all actives have AC50 up to about 26 µM;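 further: cells exposed to compound for 48 hours before viability readout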); conditions: CellTiter-Glo ATP luminescence
# [16] = viability loss in pontine glioma line – cell-based, SU-DIPG-XIII, MIPE4.0, CellTiter-Glo, qHTS, dose response (AID 1347061; cut-off not given, nearly all actives have AC50 up to about 37 µM;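 further: cells exposed to compound for 48 hours before readout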); conditions: CellTiter-Glo ATP luminescence
# [17] = viability loss in pontine glioma line – cell-based, JHH-DIPG-1, MIPE4.0, CellTiter-Glo, qHTS, dose response (AID 1347062; cut-off not given, nearly all actives have AC50 up to about 27 µM;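 further: cells exposed to compound for two days before readout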); conditions: JHH-DIPG-1 viability, CellTiter-Glo ATP luminescence
# [18] = growth inhibition of DIPG cells – cell-based, MIPE5.0 library, qHTS (AID 1347068; cut-off not given, nearly all actives have IC50 up to about 30 µM); conditions: SU-DIPG-XXV viability
# [19] = viability loss with induced miR-34 in A549 – imaging, A549 dox-inducible miR-34, nuclei and caspase counts, primary screen (AID 1347080;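 active means compounds whose cell count with miR-34 switched on is under 0.7 times the count with it off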); conditions: A549 miR-34 inducible, Hoechst nuclei count, 48 h
# [20] = measured here: epithelial PC-3E GFP cell survival
# [21] = measured here: mesenchymal TEM4-18 mCherry cell survival
# [22] = MELAS cybrid survival, CellTiter-Glo 48 h, stronger effect = higher value
# [23] = Rieske KO mouse fibroblast survival, CellTiter-Glo 72 h
# [24] = stronger effect = lower value, cell number ratio, induced over uninduced
# [25] = measured here: relative caspase fold change +Dox/-Dox
# [26] = measured here: total cells with miR-34 induction, stronger effect = lower value
# [27] = measured here: total cells without miR-34 induction
smiles,measurement,setting,value
C[N+](C)(C)CCCCCCCCCC[N+](C)(C)C,parasite load remaining,[1],84.1% (inactive) and 61.8% (inactive) and 73.4% (inactive)
same,viability,[1],80.8% and 105% and 148%
same,nuclear beta-catenin stimulation,[2]; at 10 µM,-0.1% (inactive)
same,nuclear beta-catenin stimulation,"[2]; stimulation, at 2 µM",-0.9%
same,insulin secretion stimulation,[3],1.7% (inactive)
same,viability decrease,[4],17.6% (inactive)
same,tube area decrease,[5],-2.9% (inactive)
same,GLP1 secretion stimulation,[6],0.7% (inactive)
same,inhibition of viability,[7],2.9% (inactive)
same,viability decrease (inhibition),[8],-8.7% (inactive)
same,viability decrease (inhibition),[9],-0.3% (inactive)
same,red/green cell ratio (normalised),[10],0.87 (inactive)
same,normalised cell number,[10]; [20],1.13
same,normalised cell number,[10]; [21],0.99
same,z-score,[11]; [22],-0.278 (inactive) and -0.415 (inactive) and 0.382 (inactive)
same,z-score,[11]; [23],-0.149 and -1.14 and 0.433
same,remaining NAD,[12],10 nM (inactive)
same,z-score,[13],0.27 (inactive) and 0.14 (inactive)
CNCc1ccccc1,nuclear beta-catenin stimulation,[2]; at 10 µM,-1.9% (inactive)
same,nuclear beta-catenin stimulation,"[2]; stimulation, at 2 µM",0.6%
same,insulin secretion stimulation,[3],-0.1% (inactive)
same,viability decrease,[4],-25.9% (inactive)
same,tube area decrease,[5],-5.5% (inactive)
same,GLP1 secretion stimulation,[6],-3.4% (inactive)
same,inhibition of viability,[7],-14.3% (inactive)
same,viability decrease (inhibition),[8],-24.6% (inactive)
same,viability decrease (inhibition),[9],-15.4% (inactive)
same,red/green cell ratio (normalised),[10],0.9 (inactive)
same,normalised cell number,[10]; [20],1.18
same,normalised cell number,[10]; [21],1.06
CC1=C(/C=C/C(C)=C/C=C/C(C)=C/C(=O)Nc2ccc(O)cc2)C(C)(C)CCC1,parasite load remaining,[1],39.4% (inactive)
same,viability,[1],108%
same,nuclear beta-catenin stimulation,[2]; at 10 µM,21.3% (inactive)
same,nuclear beta-catenin stimulation,"[2]; stimulation, at 2 µM",39.9%
same,insulin secretion stimulation,[3],2.3% (inactive)
same,viability decrease,[4],98.8% (active)
same,tube area decrease,[5],110% (active)
same,GLP1 secretion stimulation,[6],2.4% (inactive)
same,inhibition of viability,[7],90.4% (active)
same,viability decrease (inhibition),[8],118% (active)
same,viability decrease (inhibition),[9],94.3% (active)
same,remaining activity,[14],97.3% (inactive)
same,AC50,[15],20.9 µM (active)
same,AC50,[16],34 µM (active)
same,AC50,[17],2.7 µM (active)
same,outcome,[18],inactive
same,z-score,[11]; [22],0.416 (inactive)
same,z-score,[11]; [23],0.408
same,z-score,[13],-0.95 (inactive) and -0.72 (inactive) and -2.12 (inactive)
COc1cc(C(=O)NCCCCCC(=O)O)cc(OC)c1OC,parasite load remaining,[1],48.5% (inactive)
same,viability,[1],104%
same,nuclear beta-catenin stimulation,[2]; at 10 µM,-0.1% (inactive)
same,nuclear beta-catenin stimulation,"[2]; stimulation, at 2 µM",-2.6%
same,insulin secretion stimulation,[3],0.5% (inactive)
same,viability decrease,[4],5.7% (inactive)
same,tube area decrease,[5],12.7% (inactive)
same,GLP1 secretion stimulation,[6],-0.6% (inactive)
same,inhibition of viability,[7],6.2% (inactive)
same,viability decrease (inhibition),[8],-6.6% (inactive)
same,viability decrease (inhibition),[9],-0.7% (inactive)
same,red/green cell ratio (normalised),[10],0.91 (inactive)
same,normalised cell number,[10]; [20],0.95
same,normalised cell number,[10]; [21],0.86
same,fold change,[19]; [24],0.815 (inactive)
same,fold change,[19]; [25],7.04
same,cell count,[19]; [26],11100
same,cell count,[19]; [27],13600
same,remaining NAD,[12],10 nM (inactive)
COc1cc(N)c(Cl)cc1C(=O)NC1CCN(CCCOc2ccc(F)cc2)CC1OC (configuration not stated),parasite load remaining,[1],96.4% (inactive)
same,viability,[1],81.1%
same,nuclear beta-catenin stimulation,[2]; at 10 µM,13% (inactive)
same,nuclear beta-catenin stimulation,"[2]; stimulation, at 2 µM",3.1%
same,insulin secretion stimulation,[3],7.5% (inactive)
same,viability decrease,[4],20.6% (inactive)
same,tube area decrease,[5],-0.4% (inactive)
same,GLP1 secretion stimulation,[6],13.3% (inactive)
same,inhibition of viability,[7],53.9% (active)
same,viability decrease (inhibition),[8],66.7% (active)
same,viability decrease (inhibition),[9],22.4% (inactive)
same,red/green cell ratio (normalised),[10],0.95 (inactive)
same,normalised cell number,[10]; [20],0.93
same,normalised cell number,[10]; [21],0.88
same,fold change,[19]; [24],0.948 (inactive)
same,fold change,[19]; [25],1.94
same,cell count,[19]; [26],8510
same,cell count,[19]; [27],8980
same,z-score,[13],-0.435 (inactive)
